Test results from PubChem BioAssay.
Activity calls are given as the source filed them.

Tests used:
Albumin (Bos taurus) = Albumin (Bos taurus) (UniProt P02769); assay: compounds binding labelled BSA control protein – biochemical, small-molecule microarray, Alexa647 label, 635/667 nm fluorescence, artefact control for SMM control protein annotation, profiling panel (AID 1118); conditions: BSA-A647 binding, fluorescence 635 nm, higher = more signal;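 note: score merges 667 nm emission intensity and signal-to-noise per printed compound spot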
Sequence of Albumin (Bos taurus) (P02769 whole entry, looked up): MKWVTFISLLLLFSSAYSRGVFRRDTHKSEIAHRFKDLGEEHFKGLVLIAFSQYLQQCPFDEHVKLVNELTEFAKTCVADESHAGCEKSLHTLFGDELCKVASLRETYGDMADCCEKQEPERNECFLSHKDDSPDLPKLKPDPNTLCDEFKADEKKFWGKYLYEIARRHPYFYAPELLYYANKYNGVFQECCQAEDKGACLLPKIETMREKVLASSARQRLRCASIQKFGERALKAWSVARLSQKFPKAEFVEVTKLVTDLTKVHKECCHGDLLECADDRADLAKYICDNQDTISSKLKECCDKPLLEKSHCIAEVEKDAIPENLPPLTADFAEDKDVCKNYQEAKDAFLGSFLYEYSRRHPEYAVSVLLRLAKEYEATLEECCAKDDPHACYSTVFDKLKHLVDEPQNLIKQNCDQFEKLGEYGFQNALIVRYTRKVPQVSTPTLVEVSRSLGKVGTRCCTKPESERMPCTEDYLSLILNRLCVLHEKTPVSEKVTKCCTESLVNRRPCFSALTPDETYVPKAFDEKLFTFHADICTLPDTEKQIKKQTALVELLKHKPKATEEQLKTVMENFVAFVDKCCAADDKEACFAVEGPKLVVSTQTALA

[1] = probe aXIP binding to arrayed compounds – biochemical, NeuroSMM set, 635/667 nm fluorescence, primary screen (AID 1119); conditions: small-molecule microarray, higher = more signal, called active from +8 up or from −8 down;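 note: probe is the protein aXip251-270 applied at 1 µg/mL to compound-printed slides; binding of probe to printed compounds measured as 667 nm fluorescence plus signal to noise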
[2] = probe aNOTCH3 binding on compound microarray – biochemical, small-molecule microarray, 635/667 nm fluorescence, primary screen (AID 1120); conditions: higher = more signal;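 note: probe is a biotin-tagged antibody raised against NOTCH3 rather than NOTCH3 protein; score merges spot fluorescence near 667 nm with spot signal to noise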
[3] = probe aNOTCH2 binding on compound microarray – biochemical, small-molecule microarray, 635/667 nm fluorescence, primary screen (AID 1121); conditions: higher = more signal;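 note: score merges feature fluorescence read at 667 nm with its signal to noise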
[4] = target: Carbonic anhydrase 2 (Homo sapiens) (UniProt P00918); assay: compounds binding carbonic anhydrase 2 – biochemical, small-molecule microarray, Alexa647-labelled CAII, profiling panel (AID 1122); conditions: CAII-A647 binding fluorescence, higher = more signal
[5] = COS7 lysate on small-molecule microarray, probe aHis, 635 nm (AID 1123); conditions: COS7 cell lysate, fluorescence, higher = more signal;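 note: z-score combines 667nm fluorescence intensity with signal-to-noise per printed compound spot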
[6] = probe aLAP1 signal on lysate-treated microarray – cell lysate, small-molecule microarray, COS7 lysate, primary screen (AID 1124); conditions: probe aLAP1, fluorescence, higher = more signal;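 note: lysate comes from COS7 cells expressing LAP1 and is applied at 0.3 µg/mL; score merges spot fluorescence near 667 nm with signal-to-noise over triplicate slides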
Sam68 (KHDRBS1) = assay: compounds binding KHDRBS1 protein – biochemical, small-molecule microarray, 635 nm fluorescence, primary screen (AID 1125); conditions: higher = more signal;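 note: score merges 667 nm channel intensity with signal to noise over triplicate slides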
[7] = tested on: Chordin-like protein 2 (CHRDL2); assay: compounds binding chordin-like 2 – biochemical, small-molecule microarray, 635 nm fluorescence, primary screen (AID 1126); conditions: fluorescence 635 nm, higher = more signal;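 note: printed compound slides probed with Chrdl2 protein at 4 µg/mL for 1 h at 4 C; score merges 667 nm emission intensity with signal to noise over three replicate slides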
[8] = target: Concanavalin-A (Canavalia ensiformis) (UniProt P02866); assay: compounds binding concanavalin A lectin – biochemical, small-molecule microarray, Alexa647 label, 635 nm, artefact control for SMM control protein annotation, primary screen (AID 1127); conditions: ConA-A647 binding fluorescence, higher = more signal;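 note: z combines 667 nm emission intensity with signal-to-noise across three replicate slides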
Sequence of Concanavalin-A (Canavalia ensiformis) (P02866 whole entry, looked up): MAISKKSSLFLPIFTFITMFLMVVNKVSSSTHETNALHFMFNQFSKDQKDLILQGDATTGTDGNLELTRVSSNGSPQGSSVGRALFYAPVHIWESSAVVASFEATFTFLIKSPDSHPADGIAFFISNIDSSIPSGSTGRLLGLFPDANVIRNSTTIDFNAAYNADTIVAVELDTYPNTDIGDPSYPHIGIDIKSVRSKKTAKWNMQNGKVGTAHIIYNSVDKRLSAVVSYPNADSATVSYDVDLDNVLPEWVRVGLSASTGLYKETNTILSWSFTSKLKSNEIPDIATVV

[9] = compounds binding Alexa647 anti-His antibody – biochemical, small-molecule microarray, 635 nm fluorescence, artefact control for SMM control protein annotation, primary screen (AID 1128); conditions: higher = more signal;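 note: score merges feature fluorescence with signal-to-noise for each printed compound spot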
[10] = tested on: Human papillomavirus type 1a E7 protein (residues 1-88); assay: HPV1a E7 small-molecule binders, primary screen, biochemical, small-molecule microarray, residues 1-88, 635 nm (AID 1129); conditions: small-molecule microarray binding, fluorescence 635 nm; higher = more signal
[11] = target: Focal adhesion kinase 1 (Homo sapiens) (UniProt Q05397); assay: PTK2 protein binding on printed compound slides – biochemical, small-molecule microarray, 635/667 nm fluorescence, BSA, DTT, primary screen (AID 1130); conditions: 635 nm fluorescence, higher = more signal;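 note: composite of spot emission at 667 nm and signal to noise over triplicate slides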
Sequence of Focal adhesion kinase 1 (Homo sapiens) (Q05397 whole entry, looked up): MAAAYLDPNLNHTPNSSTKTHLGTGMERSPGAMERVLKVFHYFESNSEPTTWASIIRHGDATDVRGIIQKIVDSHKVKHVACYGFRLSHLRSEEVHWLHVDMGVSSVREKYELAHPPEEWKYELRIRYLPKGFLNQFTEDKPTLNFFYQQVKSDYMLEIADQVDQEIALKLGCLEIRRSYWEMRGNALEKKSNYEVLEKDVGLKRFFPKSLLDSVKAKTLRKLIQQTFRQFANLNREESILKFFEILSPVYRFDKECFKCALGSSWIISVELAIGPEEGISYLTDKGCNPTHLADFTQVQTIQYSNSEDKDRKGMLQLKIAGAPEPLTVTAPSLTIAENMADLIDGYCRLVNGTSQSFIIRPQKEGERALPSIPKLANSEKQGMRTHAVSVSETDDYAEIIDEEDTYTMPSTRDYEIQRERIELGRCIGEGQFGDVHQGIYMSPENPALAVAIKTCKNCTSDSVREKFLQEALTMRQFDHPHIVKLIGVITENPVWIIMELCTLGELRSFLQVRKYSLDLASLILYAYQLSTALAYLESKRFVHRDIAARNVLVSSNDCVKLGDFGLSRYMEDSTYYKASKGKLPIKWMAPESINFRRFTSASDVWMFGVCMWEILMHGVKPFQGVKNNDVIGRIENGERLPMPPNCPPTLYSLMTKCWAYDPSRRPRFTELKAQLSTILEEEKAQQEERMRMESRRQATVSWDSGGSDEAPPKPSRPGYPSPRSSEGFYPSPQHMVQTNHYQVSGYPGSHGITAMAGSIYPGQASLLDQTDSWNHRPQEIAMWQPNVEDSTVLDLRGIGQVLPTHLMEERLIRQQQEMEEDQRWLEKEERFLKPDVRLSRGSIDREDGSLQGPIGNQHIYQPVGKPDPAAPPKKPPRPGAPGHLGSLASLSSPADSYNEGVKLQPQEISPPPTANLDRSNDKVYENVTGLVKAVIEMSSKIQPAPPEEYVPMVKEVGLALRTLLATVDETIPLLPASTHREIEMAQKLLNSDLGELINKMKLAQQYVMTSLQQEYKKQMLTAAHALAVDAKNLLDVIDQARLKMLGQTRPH

[12] = tested on: Fibrinogen (Alexa647-labelled); assay: Alexa647-fibrinogen binding to printed small molecules – biochemical, small-molecule microarray, 635/667 nm fluorescence, artefact control for SMM control-protein annotation, profiling panel (AID 1131); conditions: fibrinogen-A647 binding fluorescence, higher = more signal;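 note: z-score merges 667 nm fluorescence with per-spot signal-to-noise over triplicate slides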
[13] = target: Follistatin (Homo sapiens) (UniProt P19883); assay: FST protein binding to printed compounds – biochemical, small-molecule microarray, 635/667 nm fluorescence, primary screen (AID 1132); conditions: 635 nm fluorescence, higher = more signal
Sequence of Follistatin (Homo sapiens) (P19883 whole entry, looked up): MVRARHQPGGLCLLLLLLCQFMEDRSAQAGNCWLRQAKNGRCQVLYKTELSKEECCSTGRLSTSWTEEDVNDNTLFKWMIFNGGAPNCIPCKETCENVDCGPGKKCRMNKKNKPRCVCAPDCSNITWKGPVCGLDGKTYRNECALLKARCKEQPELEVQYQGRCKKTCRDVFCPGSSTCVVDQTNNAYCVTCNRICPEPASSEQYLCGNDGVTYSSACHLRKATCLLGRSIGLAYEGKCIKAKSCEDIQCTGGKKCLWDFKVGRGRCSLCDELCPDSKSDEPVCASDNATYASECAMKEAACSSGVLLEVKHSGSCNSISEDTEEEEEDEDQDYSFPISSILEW

[14] = target: Fibroblast growth factor 2 (Homo sapiens) (UniProt P09038); assay: basic fibroblast growth factor binding to printed compounds – biochemical, small-molecule microarray, 635/667 nm fluorescence, primary screen (AID 1133); conditions: FGF2, fluorescence 635/667, higher = more signal
Sequence of Fibroblast growth factor 2 (Homo sapiens) (P09038 whole entry, looked up): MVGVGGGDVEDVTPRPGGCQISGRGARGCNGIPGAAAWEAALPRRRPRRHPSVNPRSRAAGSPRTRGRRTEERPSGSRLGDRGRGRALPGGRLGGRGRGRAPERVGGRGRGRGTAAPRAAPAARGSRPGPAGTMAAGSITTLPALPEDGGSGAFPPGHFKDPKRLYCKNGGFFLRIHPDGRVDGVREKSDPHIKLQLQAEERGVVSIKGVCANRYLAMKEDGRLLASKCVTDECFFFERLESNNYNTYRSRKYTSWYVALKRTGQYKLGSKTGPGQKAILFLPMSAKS

[15] = JC-1 mitochondrial potential readout, lung cancer cells – cell-based, A549, JC-1 fluorescence, basal, 24 h, 100 nL, profiling panel (AID 1138); conditions: higher = more signal;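 note: A549 lung adenocarcinoma cells under basal conditions with no added stimulus; test concentration not given here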
Lefty1 = Lefty1 protein binding to printed compounds – biochemical, small-molecule microarray, 635/667 nm fluorescence, primary screen (AID 1139); conditions: fluorescence 635/667, higher = more signal
[16] = tested on: wheat germ agglutinin (Triticum aestivum), Alexa647-labelled; assay: Alexa647-WGA lectin binding to printed small molecules – biochemical, small-molecule microarray, 635/667 nm fluorescence, artefact control for SMM control-protein annotation, profiling panel (AID 1140); conditions: WGA-A647 binding, 635 nm fluorescence, higher = more signal;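 note: score merges 667 nm feature emission with signal to noise over triplicate slides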
[17] = target: Luciferin 4-monooxygenase (Photinus pyralis) (UniProt P08659); assay: inhibition of purified Photinus pyralis luciferase – biochemical, luminescence, purified enzyme, 2006 set, primary screen (AID 1141); conditions: purified firefly luciferase, SteadyGlo luminescence, 30 min; higher = more signal, called active from +8 up or from −8 down;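 note: cell-free assay with purified firefly luciferase at 100 ng per well in PBS; test concentration not given here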
Sequence of Luciferin 4-monooxygenase (Photinus pyralis) (P08659 whole entry, looked up): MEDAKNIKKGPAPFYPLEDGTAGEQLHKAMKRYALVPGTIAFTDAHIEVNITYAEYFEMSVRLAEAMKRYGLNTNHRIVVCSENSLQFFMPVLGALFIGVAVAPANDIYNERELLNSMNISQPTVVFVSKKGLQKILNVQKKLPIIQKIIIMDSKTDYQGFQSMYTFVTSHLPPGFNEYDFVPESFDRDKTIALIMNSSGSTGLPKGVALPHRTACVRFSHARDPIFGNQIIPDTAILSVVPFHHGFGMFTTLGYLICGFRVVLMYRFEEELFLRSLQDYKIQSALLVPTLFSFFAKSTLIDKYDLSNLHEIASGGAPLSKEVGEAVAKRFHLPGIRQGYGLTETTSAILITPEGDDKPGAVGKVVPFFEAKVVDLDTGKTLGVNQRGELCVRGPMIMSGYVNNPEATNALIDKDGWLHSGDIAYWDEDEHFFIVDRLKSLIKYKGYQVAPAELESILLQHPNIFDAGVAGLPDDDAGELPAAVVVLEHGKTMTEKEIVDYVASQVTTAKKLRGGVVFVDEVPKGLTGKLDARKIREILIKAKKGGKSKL

| Structure (SMILES) | composite z-score (Albumin (Bos taurus)) | composite Z-score [1] | composite z-score [2] | composite z-score [3] | composite z-score [4] | composite z-score [5] | composite z-score [6] | composite z-score (Sam68 (KHDRBS1)) | composite z-score [7] | composite z-score [8] | composite z-score [9] | composite z-score [10] | composite z-score [11] | composite z-score [12] | composite z-score [13] | composite z-score [14] | z-score [15] | composite z-score (Lefty1) | composite z-score [16] | z-score [17] |
| --- | --- | --- | --- | --- | --- | --- | --- | --- | --- | --- | --- | --- | --- | --- | --- | --- | --- | --- | --- | --- |
| COc1ccc([Si](C)(C)[C@@H]2[C@@H](CCn3cc(CCO)nn3)O[C@]3(C(=O)N(Cc4ccc(N5C(=O)c6cccc7cccc5c67)cc4)c4ccccc43)[C@H]2C)cc1 | 0.651 | 0.722 (inactive) | 0.102 | -0.061 | 0.356 | 0.961 | 0.234 | 1.1 | 0.157 | 1.12 | 1.51 | 0.914 | 0.87 | 0.688 | 0.499 | 0.103 | -0.37 | 0.518 | 1.2 | -0.685 (inactive) |
| Cc1ccc(N2C(=O)c3ccccc3[C@](C)(C(=O)NCC(F)(F)F)[C@@H]2c2ccc(CO)cc2)nc1 | -1.6 | -0.326 (inactive) | -0.403 | -0.177 | 0.869 | -0.552 | 0.0759 | -1.78 | -1.8 | -1.26 | -1.32 | -1.22 | -0.637 | -1.94 | -1.6 | -0.986 | -0.2 | -2.1 | -0.188 | -0.679 (inactive) |
| C=C(COC)C(=O)CC[C@H](OC(=O)c1cccnc1)c1cccc(OCCO)c1 | -0.197 | -0.19 (inactive) | 0.53 | 0.156 | 0.608 | 0.613 | 0.123 | 0.579 | 0.601 | -0.0509 | -0.107 | 0.0325 | 0.481 | -0.09 | 0.896 | 1.57 | 1.39 | 1.05 | -0.363 | -2.13 (inactive) |
| C=CCC(OC(C)=O)[C@@H]1[C@@H](N(Cc2ccc(-c3ccccc3)cc2)C(=O)c2ccc(-c3ccccc3)cc2)c2cc(OCCCO)ccc2N1C(=O)c1ccc(-c2ccccc2)cc1 (stereo not given in full) | 0.0452 | -0.254 (inactive) | 0.11 | 0.0086 | -0.0914 | 0.57 | -0.0163 | -0.821 | 0.0312 | -0.473 | -0.726 | 0.274 | 0.63 | -0.705 | 0.288 | -0.215 | 2.51 | -0.418 | 0.0316 | -1.15 (inactive) |
| CCN(CC)c1ccc(N2CC=CC34O[C@@H]5C=CCOC(=O)[C@@H]5[C@H]3C(=O)N(C(CO)C(C)C)[C@@H]4C2=O)cc1 (stereo not given in full) | -0.819 | 0.316 (inactive) | -0.405 | -0.104 | -0.604 | -0.408 | 0.23 | -0.635 | -0.42 | -0.374 | -1.59 | -1.27 | -0.596 | -0.236 | -0.529 | -0.208 | 1.39 | -0.771 | -1.13 | -0.638 (inactive) |
| [N-]=[N+]=NCc1ccccc1C[C@]1(C(=O)NCc2ccccc2)N=C(c2ccc(OCCCO)cc2)O[C@H]1c1ccccc1 | 0.992 | 0.945 (inactive) | 0.2 | 0.139 | 0.396 | 1.85 | 1.45 | 1.16 | -1.4 | 1.09 | 1.67 | 1.18 | 0.445 | 0.813 | -0.257 | -0.0593 | 0.488 | -1.17 | 1.24 | -1.19 (inactive) |
| CCCC[C@@H](O)C1=C(C)C[C@H]2C(=O)N(C)C(=O)[C@H]2[C@H]1CO | 0.799 | 0.475 (inactive) | -0.132 | -0.112 | 0.804 | 0.48 | -0.198 | 0.705 | -0.0576 | 0.0354 | 0.33 | -0.196 | 0.116 | 0.173 | 0.186 | 0.41 | 1.52 | 0.776 | 1.12 | -1.41 (inactive) |
| CC(C)(C)OC(=O)CC[C@@]1(C(=O)NCc2ccccc2)N=C(c2ccc(OCCCO)cc2)O[C@@H]1c1ccccc1CN=[N+]=[N-] | 0.871 | 0.647 (inactive) | 0.33 | -0.0736 | 0.596 | 2.02 | 0.379 | 1.15 | -0.521 | 1.09 | 2.59 | 1.22 | -0.128 | 0.933 | 1.34 | 0.915 | 0.641 | 0.148 | 1.27 | -1.24 (inactive) |
| COCCCNC(=O)[C@@]1(CCS(=O)(=O)c2ccccc2)N=C(c2ccc(OCCCO)cc2)O[C@H]1c1ccccc1CN=[N+]=[N-] | 0.91 | 0.582 (inactive) | 0.448 | 0.0763 | 0.528 | 2.3 | 0.561 | 1.22 | -0.308 | 1.12 | 2.56 | 1.21 | 1.17 | 0.989 | 1.4 | 1.53 | 0.579 | 0.578 | 1.24 | -0.888 (inactive) |
